# Screening results deposited in PubChem by several laboratories.
# PrPC surface inh: reduces human prion protein on the cell surface; P04156; cell surface PrPC, TR-FRET read-out; inhibition, % at 13.8 µM; hit rate 0.43% among 370,000; AID 720596; in the data active means inhibition above about 24%; further: 0% = median of the test wells and 100% = reference compound wells
# SARS 3CLpro inh: SARS-CoV 3CLpro protease inhibition; recombinant SARS-CoV 3CLpro, quenched FRET peptide cleavage; inhibition, % at 6 µM; hit rate 0.14% among 290,000; AID 1706; P0C6X7; in the data active means inhibition above about 12%
# VHR inh abs: DUSP3 (human) phosphatase inhibition; P51452; recombinant VHR phosphatase, pNPP absorbance; inhibition, % at 13.3 µM; hit rate 0.52% among 290,000; in the data active means inhibition above about 50%
# Target sequence (P51452 whole entry, looked up): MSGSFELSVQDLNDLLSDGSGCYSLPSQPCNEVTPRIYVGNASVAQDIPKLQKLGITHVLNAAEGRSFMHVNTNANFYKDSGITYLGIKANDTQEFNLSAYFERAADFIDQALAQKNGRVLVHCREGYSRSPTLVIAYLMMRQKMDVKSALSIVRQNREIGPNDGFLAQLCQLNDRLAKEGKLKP
# MazEF act: activators of E. coli MazEF toxin-antitoxin RNase | P0AE70 | FAM/BHQ RNA-DNA oligo cleavage fluorescence, 5 h | activation, % at 20 µM | hit rate 0.32% among 350,000 | AID 504720; in the data active means activation above about 50%
# Target sequence (P0AE70 whole entry, looked up): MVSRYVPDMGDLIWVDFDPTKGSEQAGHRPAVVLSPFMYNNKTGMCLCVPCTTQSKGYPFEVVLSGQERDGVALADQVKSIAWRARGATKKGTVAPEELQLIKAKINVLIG
# Mtb hypoxia inh: reduces hypoxia-regulated biosensor signal in M. tuberculosis; fluorescence inhibition, % (no concentration beside the values); M. tuberculosis hypoxia-regulated fluorescent reporter, fluorescence; hit rate 0.1% among 300,000; in the data active means fluorescence inhibition mostly above about 23%, no sharp cut-off; inactive means mostly below about 17%
# PrP UTR inh: suppresses PrP 5' UTR mRNA reporter expression. cell-based PrP 5' UTR mRNA reporter, plate reader. inhibition, % (test concentration not listed). hit rate 0.35% among 340,000; in the data active means inhibition above about 52%; further: 0 = median of the neutral control wells
# Starred values were filed as active, the others as inactive; x = no result shown; + = active, no number. Rows were chosen to be rich in hits. Some 1.5% of all compounds tested hit in one or more screens of this group.
SMILES,PrPC surface inh,SARS 3CLpro inh,VHR inh abs,MazEF act,Mtb hypoxia inh,PrP UTR inh
COc1ccc(C)cc1S(=O)(=O)N1CCN(C(=O)c2ncoc2-c2ccc(F)cc2)CC1,-8,-2,53*,-6,5,-10
Cc1sc(NC(=O)CSc2n[nH]c(N)n2)c(C#N)c1C,-3,x,x,53*,x,-13
O=C(COC(=O)C1COc2ccccc2O1)Nc1cccc(Cl)c1 (stereo unspecified),7,x,x,9,10,-42
O=C(O)c1cccc(NC(=S)NN=Cc2cccnc2)c1,x,x,x,x,2,x
Cc1ccc(C(=O)Nc2ncc(Cc3ccc(F)cc3)s2)o1,15,-3,22,4,2,-86
Cc1ccc(N=Nc2c(O)n(CN3CCOCC3)c3ccccc23)cc1,x,-3,23,57*,0,-25
COc1cc2cc3c(N)c(C(=O)NCc4ccco4)sc3nc2cc1OC,x,-1,4,3,x,-19
COC(=O)c1ccc(COc2ccccc2C=NNc2cccc(C(=O)O)c2)cc1,x,x,x,x,11,x
O=[N+]([O-])c1ccc(-c2nc(Nc3cccc(O)c3)c3ccccc3n2)cc1,-34,-2,23,123*,11,x
O=C(NCc1ccccc1F)Nc1ccc([N+](=O)[O-])cc1,-16,6,56*,7,-3,-13
COc1ccccc1OCC(=O)Nc1ccc(S(=O)(=O)N(C)c2ccccc2)cc1,-1,-2,-29,6,9,-17
O=C(c1cc(COc2ccc3ncccc3c2)on1)N1CCCC(O)C1 (stereo unspecified),16,6,39,6,4,-8
CCOC(=O)c1ccc(-n2cccc2C=C2NC(=O)NC2=O)cc1,x,x,x,x,5,x
Cn1c(=O)[nH]c(=O)c2c1nc(N)n2Cc1ccccc1,0,-2,52*,12,3,-24
C/C(=N/OC(=O)c1ccccc1Br)c1ccc(C)cc1,-2,-3,52*,-5,x,-37
CC1CCCC/C1=N\NS(=O)(=O)c1ccc(Br)cc1 (stereo unspecified),7,1,-12,78*,x,-4
CN(C)c1ccc(C=C(C(=O)c2ccc(Cl)cc2Cl)n2cncn2)cc1,x,x,x,x,17,x
CCN1CCN(C2=CC3=CC(=C(C#N)C#N)CCC3CC2)CC1 (stereo unspecified),x,-81,-6,+,-214,-35
O=C(CN1C(=O)C2C3C=CC(C4CC34)C2C1=O)Nc1cccc2ncccc12 (stereo unspecified),-7,7,53*,0,-23,-7
CCC(=O)N1CCN(c2ccc(NC(=O)c3ccc([N+](=O)[O-])o3)cc2)CC1,11,-4,5,0,x,-10
Nc1nnc(SCC(=O)Nc2ccc(Cl)c(C(=O)O)c2)s1,-10,4,56*,3,-4,-27
Fc1cccc(Cl)c1Cn1nnc(-c2ccc(N3CCOCC3)cc2)n1,5,-2,-1,2,1,-41
COc1ccc2c(c1)CC/C(=C\Nc1ccc3c(c1)OCO3)C2=O,-1,-2,-2,-2,1,-75
Cc1cc(OCC(=O)NC2CC(C)(C)NC(C)(C)C2)c2c(C)cc(=O)oc2c1,7,-3,56*,11,-6,-10
COC(=O)CSc1nc2cc3c(cc2cc1C)OCCO3,9,-1,8,0,8,-14
SMILES,PrPC surface inh,SARS 3CLpro inh,VHR inh abs,MazEF act,Mtb hypoxia inh,PrP UTR inh
CC(=NO)c1noc(C)c1C(=O)Nc1nccs1,x,x,x,x,-10,x
CC1CCC2[C@@H](C)C(=O)OC3O[C@]4(C)CCC1C32OO4 (stereo partly specified),5,x,x,0,84*,-6
NS(=O)(=O)c1ccc(N2CCCC2=O)c([N+](=O)[O-])c1,-13,2,22,3,-5,8
O=C1C2C3C=CC(C4CC34)C2C(=O)N1N=Cc1ccc([N+](=O)[O-])o1 (stereo unspecified),x,x,x,x,-4,x
CC(C)(C)C1CCC(=NNS(=O)(=O)c2ccc(Br)cc2)CC1 (stereo unspecified),-7,-1,27,66*,x,-25
CCCn1c(=O)c(C(=O)NCC2CCCO2)c(O)c2ccccc21 (stereo unspecified),10,3,-18,0,x,-16
C=CCC(CC(=O)OC(C)(C)C)C(=O)OCC1CCCN1C(=O)C(CC=C)CC(=O)N(CCO)Cc1ccccc1 (stereo unspecified),x,x,x,x,3,x
CCOC(=O)O[C@]1(C(=O)COC(=O)CC)CCC2C3CCC4=CC(=O)C=C[C@]4(C)C3C(O)C[C@@]21C (stereo partly specified),x,x,x,x,3,x
Cc1cc(C)cc(NC(=O)c2cc(C)nc3ccccc23)c1,-5,-4,59*,7,5,-12
CC(C)=CCc1cc(-c2oc3cc(O)cc(O)c3c(=O)c2O)ccc1O,7,x,x,57*,x,-8
C#CCOCCOCCOCCNc1nc(N2CCN(C(=O)[C@H]([C@@H](C)CC)n3cc([C@@H](N)Cc4ccc(O)cc4)nn3)CC2)nc(N2CCN(C(=O)[C@H]([C@@H](C)CC)n3cc([C@@H](N)Cc4ccc(O)cc4)nn3)CC2)n1,4,0,30,51*,x,-23
Cc1ccc(S(=O)(=O)Nc2ccc(NC(=O)Nc3cccc(C(F)(F)F)c3)cc2)cc1,13,7,18,5,6,-31
O=C(OCC(=O)c1ccc(Cl)cc1Cl)c1ccccn1,3,x,x,9,30*,-21
NNS(=O)(=O)c1ccc(N2CCCC2=O)c([N+](=O)[O-])c1,-13,2,24,227*,12,-8
Cc1ccc(CNC(=O)c2ccccc2NC(=O)CN2CCN(C)CC2)cc1,-10,-3,56*,8,16,0
COc1cc(C=NNC(=O)/C(=C\c2ccc3c(c2)OCO3)NC(=O)c2ccccc2)ccc1O,x,x,x,x,4,x
Cc1ccc(-n2c(SCC(=O)Nc3cccc(S(=O)(=O)NC4=NCCCCC4)c3)nc3ccccc3c2=O)cc1C,5,-1,60*,2,10,3
C=CCN1C(=O)S/C(=C\c2ccc(N3CCOCC3)cc2C)C1=O,-8,6,16,103*,8,-47
CC(=O)OCC(=O)[C@@]1(O)CCC2C3CCC4=CC(=O)C=C[C@]4(C)[C@@]3(Cl)C(Cl)C[C@@]21C (stereo partly specified),x,x,x,x,3,x
CCN1CCc2c(C#N)c(NCc3ccccc3)nc(N(CC)CC)c2C1,-9,-3,56*,0,18,-30
O=c1[nH]c(CN2CCN(C/C=C/c3ccccc3)CC2)nc2cc(Cl)ccc12,-5,-7,54*,-3,6,-31
Cc1cccc(NC(=S)N=Nc2c(O)n(CN3CCOCC3)c3ccccc23)c1C,11,8,3,10,2,13
COC(=O)c1c(NC(=O)CSc2n[nH]c(N)n2)sc(C)c1C,0,-3,15,7,5,-19
O=C(COC(=O)c1ccccc1Br)NCC1CCCCC1,0,x,x,-7,-3,x
COCCCn1c(=C(C#N)C(=O)NCCOC)sc(=Cc2ccccc2OC(F)F)c1=O,x,x,x,x,-3,x
SMILES,PrPC surface inh,SARS 3CLpro inh,VHR inh abs,MazEF act,Mtb hypoxia inh,PrP UTR inh
Cc1ccc(NC(=O)c2ccc(NCC3CCCO3)c([N+](=O)[O-])c2)cc1Cl (stereo unspecified),5,1,8,267*,x,-20
CC(C)N1CC(C(=O)Nc2cccc([N+](=O)[O-])c2)CC1=O (stereo unspecified),-7,2,56*,5,-2,-6
COc1ccc(C(NC(=O)OC(C)(C)C)C(=O)OC(C)(C)C)cc1 (stereo unspecified),x,x,x,x,18,x
OCC#CCSc1nnc(-c2ccccc2Br)o1,5,-2,-9,9,41*,-41
COC(=O)C1CC2CCC(O)CC2N1Cc1ccccc1OS(=O)(=O)c1ccc(C)cc1 (stereo unspecified),x,x,x,x,1,x
CCCC(=NNC(=O)CCC(=O)NCc1ccccc1)c1ccccc1,x,x,x,x,-11,x
